Source: paper PMC7862700, “An all-to-all approach to the identification of sequence-specific readers for epigenetic DNA modifications on cytosine”

Experiments:
Experiment in all cases: DAPPL (digital affinity profiling via proximity ligation, sequencing); 10 mM Tris-HCl pH 7.5, 50 mM NaCl, 1 mM DTT, 4% glycerol, room temperature, 30 min; GST-TFs on glutathione beads, 16-mer random dsDNA library, 0.1% formaldehyde crosslink after washing; high values mean tight binding
ELK1 = target: T1, ELK1 (Homo sapiens, UniProt P19419 1-428); settings: protein: recombinant; tags: N-terminal GST; dsDNA, one strand shown
T1 sequence: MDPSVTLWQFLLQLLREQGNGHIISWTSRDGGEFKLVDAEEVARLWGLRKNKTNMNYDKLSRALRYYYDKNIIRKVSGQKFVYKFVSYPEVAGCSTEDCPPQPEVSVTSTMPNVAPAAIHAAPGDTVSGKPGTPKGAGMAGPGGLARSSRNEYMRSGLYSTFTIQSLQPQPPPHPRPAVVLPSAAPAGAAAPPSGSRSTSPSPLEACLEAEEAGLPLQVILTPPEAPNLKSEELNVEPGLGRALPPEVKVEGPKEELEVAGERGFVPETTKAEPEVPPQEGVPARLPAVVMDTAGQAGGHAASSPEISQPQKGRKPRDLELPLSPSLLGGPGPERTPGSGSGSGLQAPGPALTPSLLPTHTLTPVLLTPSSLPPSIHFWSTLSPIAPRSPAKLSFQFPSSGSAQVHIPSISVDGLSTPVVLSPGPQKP
Outline: (§1)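 GST fusions of human transcription factors were expressed in yeast and captured with glutathione beads. Once given DNA barcodes and pooled alongside a tag-only sample, they were incubated for 30 min at room temperature with 200 nmole of a random double-stranded 16-mer DNA library in Tris/NaCl/DTT/glycerol buffer, then washed, crosslinked (0.1% formaldehyde), proximity-ligated, PCR-amplified and sequenced on an Illumina NextSeq500. The binding signal of each hexamer is its read frequency for a factor divided by its frequency for the tag-only sample.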

GABPA = target: T2, GABPA (Homo sapiens, UniProt Q06546 1-454); settings: protein: recombinant; tags: N-terminal GST; dsDNA, one strand shown
T2 sequence: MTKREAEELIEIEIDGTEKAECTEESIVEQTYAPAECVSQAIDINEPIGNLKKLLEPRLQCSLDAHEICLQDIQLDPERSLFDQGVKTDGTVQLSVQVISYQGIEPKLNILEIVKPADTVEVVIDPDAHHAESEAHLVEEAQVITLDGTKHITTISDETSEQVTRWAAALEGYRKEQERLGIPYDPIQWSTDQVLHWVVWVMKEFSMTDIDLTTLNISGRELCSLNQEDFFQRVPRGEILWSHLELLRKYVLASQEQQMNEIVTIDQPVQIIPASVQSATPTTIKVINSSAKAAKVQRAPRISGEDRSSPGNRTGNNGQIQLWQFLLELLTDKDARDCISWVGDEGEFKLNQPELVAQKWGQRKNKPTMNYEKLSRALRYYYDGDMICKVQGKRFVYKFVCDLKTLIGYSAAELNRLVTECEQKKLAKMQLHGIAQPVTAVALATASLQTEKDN
Outline: as §1

ELF1 = ELF1 (Homo sapiens, UniProt P32519 1-619); settings: protein: recombinant; tags: N-terminal GST; dsDNA, one strand shown
ELF1, sequence (P32519 whole entry): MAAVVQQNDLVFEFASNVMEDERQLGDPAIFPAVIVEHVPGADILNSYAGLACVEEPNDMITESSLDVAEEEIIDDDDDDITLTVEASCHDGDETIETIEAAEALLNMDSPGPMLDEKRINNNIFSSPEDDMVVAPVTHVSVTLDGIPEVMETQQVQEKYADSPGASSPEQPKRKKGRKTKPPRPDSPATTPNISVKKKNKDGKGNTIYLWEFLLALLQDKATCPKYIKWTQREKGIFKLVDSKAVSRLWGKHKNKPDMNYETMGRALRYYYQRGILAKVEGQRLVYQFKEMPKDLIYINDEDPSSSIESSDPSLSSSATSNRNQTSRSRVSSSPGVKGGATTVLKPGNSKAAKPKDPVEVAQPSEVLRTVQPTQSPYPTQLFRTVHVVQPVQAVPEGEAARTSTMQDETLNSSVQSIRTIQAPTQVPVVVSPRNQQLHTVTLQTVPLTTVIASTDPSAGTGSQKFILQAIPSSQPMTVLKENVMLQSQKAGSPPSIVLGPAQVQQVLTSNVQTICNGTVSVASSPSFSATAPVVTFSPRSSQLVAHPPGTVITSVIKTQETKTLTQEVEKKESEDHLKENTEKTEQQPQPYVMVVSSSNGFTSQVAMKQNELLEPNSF
Outline: as §1

SPIB = SPIB (Homo sapiens, UniProt Q01892 1-262); settings: protein: recombinant; tags: N-terminal GST; dsDNA, one strand shown
SPIB, sequence (Q01892 whole entry): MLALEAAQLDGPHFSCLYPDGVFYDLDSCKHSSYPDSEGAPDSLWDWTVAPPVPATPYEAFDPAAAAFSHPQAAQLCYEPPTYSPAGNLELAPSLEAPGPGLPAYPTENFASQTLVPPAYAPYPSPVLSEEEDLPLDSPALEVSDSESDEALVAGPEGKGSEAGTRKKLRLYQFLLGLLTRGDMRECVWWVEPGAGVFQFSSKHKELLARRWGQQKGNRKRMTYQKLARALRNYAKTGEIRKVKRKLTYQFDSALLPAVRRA
Outline: as §1

ELK3 = target: T3, ELK3 (Homo sapiens, UniProt P41970 1-407); settings: protein: recombinant; tags: N-terminal GST; dsDNA, one strand shown
T3 sequence: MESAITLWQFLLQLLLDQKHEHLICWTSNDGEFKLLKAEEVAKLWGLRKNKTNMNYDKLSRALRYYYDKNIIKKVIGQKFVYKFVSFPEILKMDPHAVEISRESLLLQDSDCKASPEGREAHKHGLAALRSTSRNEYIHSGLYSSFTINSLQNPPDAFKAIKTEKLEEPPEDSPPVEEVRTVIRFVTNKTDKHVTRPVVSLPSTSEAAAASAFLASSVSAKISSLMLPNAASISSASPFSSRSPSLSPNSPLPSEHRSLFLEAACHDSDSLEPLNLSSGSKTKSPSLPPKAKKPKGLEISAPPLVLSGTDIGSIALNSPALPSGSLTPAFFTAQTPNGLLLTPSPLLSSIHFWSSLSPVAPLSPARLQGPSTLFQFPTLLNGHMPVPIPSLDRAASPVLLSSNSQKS
Outline: as §1

FEV = target: T4, FEV (Homo sapiens, UniProt Q99581 1-238); settings: protein: recombinant; tags: N-terminal GST; dsDNA, one strand shown
T4 sequence: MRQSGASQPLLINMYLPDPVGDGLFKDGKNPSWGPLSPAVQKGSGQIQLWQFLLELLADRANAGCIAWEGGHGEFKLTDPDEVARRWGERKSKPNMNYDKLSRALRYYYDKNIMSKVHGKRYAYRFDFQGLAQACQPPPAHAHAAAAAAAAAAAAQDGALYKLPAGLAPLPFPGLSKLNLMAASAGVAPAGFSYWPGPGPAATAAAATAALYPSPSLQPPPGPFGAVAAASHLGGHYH
Outline: as §1

HSF1 = HSF1 (Homo sapiens, UniProt Q00613 1-529); settings: protein: recombinant; tags: N-terminal GST; chain copies: 3; dsDNA, one strand shown
HSF1, sequence (Q00613 whole entry): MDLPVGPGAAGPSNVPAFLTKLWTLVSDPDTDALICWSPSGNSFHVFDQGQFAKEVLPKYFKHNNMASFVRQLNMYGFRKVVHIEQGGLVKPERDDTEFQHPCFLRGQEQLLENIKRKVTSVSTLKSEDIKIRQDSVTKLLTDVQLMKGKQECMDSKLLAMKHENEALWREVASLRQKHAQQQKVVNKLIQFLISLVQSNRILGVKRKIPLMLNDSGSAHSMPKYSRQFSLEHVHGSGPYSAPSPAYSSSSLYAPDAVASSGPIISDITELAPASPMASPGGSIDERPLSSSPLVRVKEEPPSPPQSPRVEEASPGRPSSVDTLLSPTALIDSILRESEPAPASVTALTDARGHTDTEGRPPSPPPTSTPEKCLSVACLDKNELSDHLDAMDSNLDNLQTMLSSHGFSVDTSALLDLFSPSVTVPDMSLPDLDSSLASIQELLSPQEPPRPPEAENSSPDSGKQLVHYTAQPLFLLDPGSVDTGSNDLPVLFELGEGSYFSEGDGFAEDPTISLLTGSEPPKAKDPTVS
Outline: as §1

SPIC = target: T5, SPIC (Homo sapiens, UniProt Q8N5J4 1-248); settings: protein: recombinant; tags: N-terminal GST; dsDNA, one strand shown
T5 sequence: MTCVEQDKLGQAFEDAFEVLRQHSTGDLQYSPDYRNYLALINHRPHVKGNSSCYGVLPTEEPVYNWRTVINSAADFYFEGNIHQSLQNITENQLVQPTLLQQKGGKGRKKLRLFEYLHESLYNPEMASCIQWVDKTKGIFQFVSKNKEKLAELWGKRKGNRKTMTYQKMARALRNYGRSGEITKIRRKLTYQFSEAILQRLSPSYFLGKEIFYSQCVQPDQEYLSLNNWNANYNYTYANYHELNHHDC
Outline: as §1

ELK4 = target: T6, ELK4 (Homo sapiens, UniProt P28324-2 1-405); settings: protein: recombinant; tags: N-terminal GST; dsDNA, one strand shown
T6 sequence: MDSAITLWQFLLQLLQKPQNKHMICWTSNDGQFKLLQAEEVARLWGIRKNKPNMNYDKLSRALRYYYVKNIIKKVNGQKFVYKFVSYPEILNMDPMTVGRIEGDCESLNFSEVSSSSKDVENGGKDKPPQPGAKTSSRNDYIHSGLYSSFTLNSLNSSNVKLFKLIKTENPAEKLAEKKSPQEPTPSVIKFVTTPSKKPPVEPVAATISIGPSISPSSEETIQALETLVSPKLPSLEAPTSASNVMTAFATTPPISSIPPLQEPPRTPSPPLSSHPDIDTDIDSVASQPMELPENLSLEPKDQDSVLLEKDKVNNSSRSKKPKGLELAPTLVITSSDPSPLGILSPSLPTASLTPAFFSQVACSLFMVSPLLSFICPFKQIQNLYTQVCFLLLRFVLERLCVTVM
Outline: as §1

CRX = CRX (Homo sapiens, UniProt O43186 1-299); settings: protein: recombinant; tags: N-terminal GST; dsDNA, one strand shown
CRX, sequence (O43186 whole entry): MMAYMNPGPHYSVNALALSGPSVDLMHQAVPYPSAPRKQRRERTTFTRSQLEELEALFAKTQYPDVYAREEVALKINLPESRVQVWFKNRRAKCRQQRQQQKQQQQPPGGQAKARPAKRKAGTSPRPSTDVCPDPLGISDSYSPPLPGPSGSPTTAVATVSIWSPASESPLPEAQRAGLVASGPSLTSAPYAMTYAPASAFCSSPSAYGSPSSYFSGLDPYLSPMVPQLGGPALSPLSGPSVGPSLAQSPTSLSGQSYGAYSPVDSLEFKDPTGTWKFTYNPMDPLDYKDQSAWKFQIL
Outline: as §1

ERF = target: T7, ERF (Homo sapiens, UniProt P50548 1-548); settings: protein: recombinant; tags: N-terminal GST; dsDNA, one strand shown
T7 sequence: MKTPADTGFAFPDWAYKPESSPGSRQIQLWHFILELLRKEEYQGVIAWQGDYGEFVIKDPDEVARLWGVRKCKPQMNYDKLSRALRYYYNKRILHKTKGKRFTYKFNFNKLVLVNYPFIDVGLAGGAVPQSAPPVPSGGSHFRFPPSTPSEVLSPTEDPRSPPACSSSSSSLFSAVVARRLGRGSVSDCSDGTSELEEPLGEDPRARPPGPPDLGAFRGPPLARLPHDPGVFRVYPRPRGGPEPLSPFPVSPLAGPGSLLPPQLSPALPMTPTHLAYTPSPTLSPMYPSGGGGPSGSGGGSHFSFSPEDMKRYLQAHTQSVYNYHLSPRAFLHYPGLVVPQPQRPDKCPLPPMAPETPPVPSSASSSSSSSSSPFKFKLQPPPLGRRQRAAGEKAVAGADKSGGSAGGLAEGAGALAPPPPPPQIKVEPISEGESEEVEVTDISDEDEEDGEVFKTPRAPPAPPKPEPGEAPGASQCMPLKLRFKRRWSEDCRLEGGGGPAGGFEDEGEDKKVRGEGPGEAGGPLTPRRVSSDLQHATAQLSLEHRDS
Outline: as §1

ETV3L = target: T8, ETV3L (Homo sapiens, UniProt Q6ZN32 1-361); settings: protein: recombinant; tags: N-terminal GST; dsDNA, one strand shown
T8 sequence: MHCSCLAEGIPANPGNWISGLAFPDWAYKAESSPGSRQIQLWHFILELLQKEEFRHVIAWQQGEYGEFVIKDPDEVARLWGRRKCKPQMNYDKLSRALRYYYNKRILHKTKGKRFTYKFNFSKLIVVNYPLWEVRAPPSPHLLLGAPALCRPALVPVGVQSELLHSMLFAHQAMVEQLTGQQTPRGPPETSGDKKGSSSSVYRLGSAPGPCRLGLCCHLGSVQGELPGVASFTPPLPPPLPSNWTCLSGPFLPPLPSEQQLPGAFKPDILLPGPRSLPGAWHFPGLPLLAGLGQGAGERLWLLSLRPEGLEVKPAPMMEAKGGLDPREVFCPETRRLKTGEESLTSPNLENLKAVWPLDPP
Outline: as §1

ETS2 = target: T9, ETS2 (Homo sapiens, UniProt P15036 1-469); settings: protein: recombinant; tags: N-terminal GST; dsDNA, one strand shown
T9 sequence: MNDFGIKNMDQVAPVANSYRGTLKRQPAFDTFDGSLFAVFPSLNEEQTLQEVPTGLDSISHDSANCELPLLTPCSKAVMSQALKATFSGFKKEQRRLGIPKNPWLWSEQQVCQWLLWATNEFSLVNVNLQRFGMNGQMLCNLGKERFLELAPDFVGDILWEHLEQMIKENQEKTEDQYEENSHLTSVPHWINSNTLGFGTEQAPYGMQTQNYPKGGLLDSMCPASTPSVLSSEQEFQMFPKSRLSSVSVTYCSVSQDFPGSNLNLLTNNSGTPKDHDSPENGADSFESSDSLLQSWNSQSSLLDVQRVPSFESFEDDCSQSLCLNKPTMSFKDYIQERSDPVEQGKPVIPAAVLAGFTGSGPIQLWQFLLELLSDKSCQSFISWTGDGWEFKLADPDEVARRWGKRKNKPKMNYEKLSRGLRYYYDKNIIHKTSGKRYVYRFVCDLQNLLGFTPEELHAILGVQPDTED
Outline: as §1

SPDEF = target: T10, SPDEF (Homo sapiens, UniProt O95238 1-335); settings: protein: recombinant; tags: N-terminal GST; dsDNA, one strand shown
T10 sequence: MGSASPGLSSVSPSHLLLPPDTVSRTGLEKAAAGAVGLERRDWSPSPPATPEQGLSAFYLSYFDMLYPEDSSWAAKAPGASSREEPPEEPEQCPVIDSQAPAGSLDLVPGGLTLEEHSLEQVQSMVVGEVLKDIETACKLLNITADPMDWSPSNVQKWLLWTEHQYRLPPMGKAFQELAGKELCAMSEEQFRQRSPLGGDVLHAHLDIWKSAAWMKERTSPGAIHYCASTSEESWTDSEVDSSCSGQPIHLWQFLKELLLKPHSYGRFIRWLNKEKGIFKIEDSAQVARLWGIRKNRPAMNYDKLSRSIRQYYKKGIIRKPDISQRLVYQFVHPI
Outline: as §1

ETV7 = target: T11, ETV7 (Homo sapiens, UniProt Q9Y603 1-341); settings: protein: recombinant; tags: N-terminal GST; dsDNA, one strand shown
T11 sequence: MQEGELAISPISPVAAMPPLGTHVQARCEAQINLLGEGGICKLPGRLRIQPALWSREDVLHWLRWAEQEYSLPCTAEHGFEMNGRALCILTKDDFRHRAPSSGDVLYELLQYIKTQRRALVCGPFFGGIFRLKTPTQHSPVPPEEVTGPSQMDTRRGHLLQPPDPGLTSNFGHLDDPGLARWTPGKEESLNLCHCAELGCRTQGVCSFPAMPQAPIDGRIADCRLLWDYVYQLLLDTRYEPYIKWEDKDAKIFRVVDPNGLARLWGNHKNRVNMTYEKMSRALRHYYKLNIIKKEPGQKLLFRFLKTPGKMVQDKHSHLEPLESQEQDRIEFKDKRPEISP
Outline: as §1

ETV3 = target: T12, ETV3 (Homo sapiens, UniProt P41162-2 1-143); settings: protein: recombinant; tags: N-terminal GST; dsDNA, one strand shown
T12 sequence: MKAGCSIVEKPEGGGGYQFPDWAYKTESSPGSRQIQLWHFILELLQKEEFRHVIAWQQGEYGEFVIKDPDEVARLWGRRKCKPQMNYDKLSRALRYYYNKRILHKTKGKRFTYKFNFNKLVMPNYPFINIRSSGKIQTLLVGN
Outline: as §1

## TCGCAT
ELK1
  binding signal: 1.06 fold enrichment (6-mer frequency, TF over GST control)
GABPA
  binding signal: 1.02 fold enrichment (6-mer frequency, TF over GST control)
ELF1
  binding signal: 1.04 fold enrichment (6-mer frequency, TF over GST control)
SPIB
  binding signal: 1.06 fold enrichment (6-mer frequency, TF over GST control)
ELK3
  binding signal: 1.01 fold enrichment (6-mer frequency, TF over GST control)
FEV
  binding signal: 1.08 fold enrichment (6-mer frequency, TF over GST control)
HSF1
  binding signal: 1.04 fold enrichment (6-mer frequency, TF over GST control)
SPIC
  binding signal: 1.02 fold enrichment (6-mer frequency, TF over GST control)
ELK4
  binding signal: 1.08 fold enrichment (6-mer frequency, TF over GST control)
CRX
  binding signal: 1.15 fold enrichment (6-mer frequency, TF over GST control)
ERF
  binding signal: 1.07 fold enrichment (6-mer frequency, TF over GST control)
ETV3L
  binding signal: 1.03 fold enrichment (6-mer frequency, TF over GST control)
ETS2
  binding signal: 1.04 fold enrichment (6-mer frequency, TF over GST control)
SPDEF
  binding signal: 1.03 fold enrichment (6-mer frequency, TF over GST control)
ETV7
  binding signal: 1.01 fold enrichment (6-mer frequency, TF over GST control)
ETV3
  binding signal: 1.03 fold enrichment (6-mer frequency, TF over GST control)
